Measured values published in PubChem BioAssay AID2629 (Broad Institute, 2010).
“And” between values parts separate entries of the source, which are not always exact repeats. Identical values can stand only once. Screen size: about 320,000 compounds; about 1,900 (0.59%) were called active. This is one part of a sample in which actives are shown more often than they occur. Rule as the data show it: active = inhibition mostly above about 10% (no sharp cut-off); inactive = mostly below about 6.7%.

The molecules below were run against Protein LANA1 (Human herpesvirus 8 type P (isolate GK18)) (UniProt Q9QR71) (assay: blockers of LANA interaction with H2A/H2B – biochemical, FP readout, HTS, primary screen (AID 2629)). Details: cell-free LANA-H2A/H2B peptide, fluorescence polarization, hits give high values, concentration not given here.
Chain of Protein LANA1 (Human herpesvirus 8 type P (isolate GK18)) (Q9QR71 whole entry, looked up): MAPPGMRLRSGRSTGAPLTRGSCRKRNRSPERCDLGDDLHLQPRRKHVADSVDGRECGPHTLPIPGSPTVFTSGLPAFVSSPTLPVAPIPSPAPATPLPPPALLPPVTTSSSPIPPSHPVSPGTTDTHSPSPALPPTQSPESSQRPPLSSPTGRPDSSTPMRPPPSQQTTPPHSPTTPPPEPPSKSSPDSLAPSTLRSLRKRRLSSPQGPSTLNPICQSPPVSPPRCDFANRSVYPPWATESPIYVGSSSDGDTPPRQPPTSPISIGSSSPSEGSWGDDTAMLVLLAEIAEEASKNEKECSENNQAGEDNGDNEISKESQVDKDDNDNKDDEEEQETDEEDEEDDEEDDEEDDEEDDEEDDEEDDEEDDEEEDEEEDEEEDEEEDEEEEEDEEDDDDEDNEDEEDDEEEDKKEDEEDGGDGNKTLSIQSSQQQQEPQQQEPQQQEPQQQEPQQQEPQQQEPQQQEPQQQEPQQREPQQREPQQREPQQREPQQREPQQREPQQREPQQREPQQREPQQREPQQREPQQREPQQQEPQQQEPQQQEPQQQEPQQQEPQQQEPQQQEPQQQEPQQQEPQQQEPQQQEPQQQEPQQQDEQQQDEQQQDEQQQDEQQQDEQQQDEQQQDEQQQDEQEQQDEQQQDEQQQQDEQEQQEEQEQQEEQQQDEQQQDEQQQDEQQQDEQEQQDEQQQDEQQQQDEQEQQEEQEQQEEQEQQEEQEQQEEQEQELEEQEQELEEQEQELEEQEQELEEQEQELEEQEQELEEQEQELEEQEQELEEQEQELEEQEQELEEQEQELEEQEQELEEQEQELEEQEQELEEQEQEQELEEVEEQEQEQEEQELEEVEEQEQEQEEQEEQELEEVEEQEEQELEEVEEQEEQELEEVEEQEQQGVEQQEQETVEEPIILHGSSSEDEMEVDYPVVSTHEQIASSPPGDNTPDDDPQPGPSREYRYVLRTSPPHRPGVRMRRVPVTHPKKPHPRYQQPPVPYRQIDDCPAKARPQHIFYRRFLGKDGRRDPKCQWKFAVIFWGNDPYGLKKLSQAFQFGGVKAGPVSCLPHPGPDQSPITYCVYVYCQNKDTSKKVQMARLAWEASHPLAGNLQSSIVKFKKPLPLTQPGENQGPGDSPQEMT

| Compound | inhibition |
| --- | --- |
| Cc1ccccc1-n1nc(C)c2cc(C(=O)NC3CC3)sc21 | 0.464% (inactive) |
| CCCN(CCC)CC(O)COc1ccccc1C(=O)Nc1ccccc1 (stereo not drawn) | -2.37% (inactive) |
| O=C(c1ccccc1)c1cccn1CC(=O)N1CCN(c2ccc(F)cc2)CC1 | 5.58% (inactive) |
| Cc1cc(NC(=O)COC(=O)COc2ccc(Cl)cc2C)c([N+](=O)[O-])cc1C | 18.3% (active) |
| O=C(CCc1nc2ccccc2c(=O)[nH]1)OCC(=O)c1cccc(Cl)c1 | -2.71% (inactive) |
| CCOCCCn1c(SCC(=O)Nc2cc(OC)ccc2OC)nc2ccccc2c1=O | 3.49% (inactive) |
| COc1cc(NC(=O)c2ccccc2NS(=O)(=O)c2ccc(Cl)s2)cc(OC)c1 | -1.77% (inactive) |
| CCOc1c2ccc(C(=O)NCc3ccc(OC(F)(F)F)cc3)cc2nn1C | -0.924% (inactive) |
| COc1ccc([N+](=O)[O-])cc1N(CC(O)CN(CC(C)C)CC(C)C)S(=O)(=O)c1ccc(C)cc1 (stereo not drawn) | 1.46% (inactive) |
| NC(N)=N/N=C/c1ccc(OCc2ccc(Cl)cc2Cl)cc1 | 0.216% (inactive) |
| C=C(C)CNC(=S)/N=c1\scc(C)n1CC | 3.02% (inactive) |
| COc1ccc(S(=O)(=O)Nc2cccc3c2O[C@H](CN(C)S(=O)(=O)c2ccc(OC)cc2)[C@@H](C)CN([C@H](C)CO)C3=O)cc1 | -1.79% (inactive) |
| COc1ccc(-c2nc(N)sc2C2(O)C(=O)Nc3c(Br)cc(F)cc32)cc1OC (stereo not drawn) | -10.7% (inactive) |
| C=CCSc1nc2c(c(=O)[nH]c(=O)n2C)n1Cc1ccccc1 | -0.531% (inactive) |
| O=C(CNC(=O)c1ccc(-c2ccccc2)cc1)OCc1ccc(Cl)cc1 | -3.98% (inactive) |
| O=CN1CCN(C(=O)c2ccc3c(c2)OCO3)CC1 | 39.6% (active) |
| CCCCNc1ccc(C(=O)Nc2cccc(C)n2)cc1[N+](=O)[O-] | -3.43% (inactive) |
| CCc1nn(CCCC(=O)NC(C)c2ccccc2)c(=O)c2cc3occc3n12 (stereo not drawn) | 1.99% (inactive) |
| Cc1nnc(SCc2ccc(C(=O)c3ccc(Cl)cc3)o2)n1-c1ccccc1 | -1.68% (inactive) |
| Cc1ccc(C(=O)COC(=O)c2cccc(N3C(=O)c4c(C)nc5ccccc5c4C3=O)c2)cc1C | 14.6% (active) |
| Oc1ccccc1N1CCN(C(=S)NCc2ccccc2)CC1 | 18.4% (active) |
| COc1ccc(OCCn2ccnc2C)cc1 | -0.22% (inactive) |
| CCN(CC)CCOc1ccc2c(c1)C(=NNC(=O)c1ccccn1)c1cc(OCCN(CC)CC)ccc1-2 | -1.56% (inactive) |
| COCCCN1C(=O)C(=O)/C(=C(/O)c2ccc3c(c2)CC(C)O3)C1c1cccnc1 (stereo not drawn) | -6.56% (inactive) and -12.2% (inactive) |
| C[N+](C)(CCCCCC[N+](C)(C)CCCN1C(=O)c2cccc3cccc(c23)C1=O)CCCN1C(=O)c2cccc3cccc(c23)C1=O | 0.475% (inactive) |
| CC(C)(C)c1ccc(C(=O)NCc2nnc(SCC(=O)N3CCCc4ccccc43)n2-c2ccccc2)cc1 | 2.13% (inactive) |

| Compound | inhibition |
| --- | --- |
| Cc1cccn2c(=O)c(/C=C(\C#N)C(N)=O)c(N3CCCCCC3)nc12 | 6.27% (inactive) |
| CC(C)C[C@H]1CN=C(Nc2ccccc2)N1CC1CCCCC1 | -0.894% (inactive) |
| CC(C)c1ccc(Nc2nnc(SCC(=O)c3nnc(-c4ccccc4)o3)s2)cc1 | -16.3% (inactive) |
| CCCCN(C)CCCNC(=O)c1cc(-c2cccs2)nc2ccccc12 | -1.81% (inactive) |
| Cn1c(=O)c2c(nc(NCCNC(=O)c3ccco3)n2Cc2ccccc2F)n(C)c1=O | 0.914% (inactive) |
| COC(=O)Cc1csc(/N=C/c2c(O)n(-c3cccc(C(F)(F)F)c3)c(=O)c3ccccc23)n1 | -3.9% (inactive) |
| CCc1ccc(-c2nc(SCC(=O)NC3CCCC3)n[nH]2)cc1 | 1.39% (inactive) |
| Nc1ncc(CN2CCCC(C(=O)Nc3ccc(-c4ccco4)cc3)C2)cn1 (stereo not drawn) | 3.49% (inactive) |
| CCOc1ccc(C2=CC(c3ccccc3)n3ncnc3N2)cc1 (stereo not drawn) | -0.926% (inactive) |
| O=C(Cc1ccc(-c2ccccc2)cc1)NC(c1ccccc1)c1ccccc1 | 3.99% (inactive) |
| O=C(Nc1ccc(-c2cscn2)cc1)C1CCCN(Cc2ccc(CO)o2)C1 (stereo not drawn) | 21.8% (active) |
| COc1ccc(-c2onc3ccc(C(C)=O)cc23)cc1 | 26.3% (active) |
| O=C(NCc1ccco1)/C(=C\c1cccc([N+](=O)[O-])c1)NC(=O)c1ccco1 | -1.25% (inactive) |
| CCOc1cc(C2C(C(=O)c3ccco3)=C(O)C(=O)N2Cc2ccccc2)ccc1O (stereo not drawn) | 2.24% (inactive) |
| COc1ccc(C(=O)NC(C)Cn2nc(C)cc2C)cc1OC1CCN(C(C)=O)CC1 (stereo not drawn) | 16.1% (active) |
| COc1cccc(NC(=O)C/C(C)=N/NC(=O)C2CCCCC2)c1 | 3.19% (inactive) |
| CC(C(=O)N1CCc2ccccc21)N(C)CC(=O)Nc1ccc(F)cc1 (stereo not drawn) | 4.45% (inactive) |
| COc1ccc(N2C(=O)c3cccc4cccc(c34)C2=O)nn1 | -111% (inactive) |
| COc1ccc(C)cc1Nc1nc(-c2c(C)[nH]c3ccccc23)cs1 | 39.5% (active) |
| COc1cccc(NC(=O)CN(C)C(=O)c2cc(C3CC3)nn2-c2ccccc2)c1 | 559% [above what the read-out allows, likely interference] (active) |
| Cc1ccc2cc(CCNC(=O)c3ccc4c(c3)OCO4)c(=O)[nH]c2c1 | -1.83% (inactive) |
| CSCCC(NC(=O)c1ccccc1)C(=O)N1CCCCCCC1 (stereo not drawn) | 3.36% (inactive) |
| O=C(CCCOc1ccccc1)NNC(=O)c1ccc(Cl)cc1 | 3.13% (inactive) |
| Cc1ccc(SC(C)C(=O)NCc2ccc(F)cc2)cc1 (stereo not drawn) | -1.45% (inactive) |
| O=C(Nc1ccccc1C(=O)N1CCCCC1)c1ccco1 | 20.4% (active) |
| O=c1[nH]n2c(=O)c3c([nH]c2c1N=Nc1ccccc1)CCC3 | -4.38% (inactive) |

| Compound | inhibition |
| --- | --- |
| CS(=O)(=O)N1CCN(CC(=O)NC2CCCC2)CC1 | 3.66% (inactive) |
| COc1ccc(C(=O)NC(C)c2nccs2)cc1OC1CCN(C(C)C)CC1 (stereo not drawn) | 4.31% (inactive) |
| CC(C)C(=O)Nc1ccc2c3c(cccc13)CC2 | 22.9% (active) |
| Cc1ccc(NC(=O)COc2coc(CN3CCc4ccccc4C3)cc2=O)cc1Cl | -6.2% (inactive) |
| CCC(C)c1ccc(NC(=S)NCc2ccccn2)cc1 (stereo not drawn) | -1.48% (inactive) |
| COc1ccc(OC)c(NC(=O)CSc2nc(N)c(-c3ccccc3)c(=O)[nH]2)c1 | 4.91% (inactive) |
| C=CCN(C(=O)Cn1ncc2c1-c1cc(C)ccc1OC2)c1ccccc1 | -5.38% (inactive) |
| COCCCNC(=S)N(CCN(C)C)Cc1cc2cc3c(cc2[nH]c1=O)OCCO3 | 9.12% (active) |
| CC(C)Oc1ccc(C(=O)NC(C)(C)CO)cc1 | 2.55% (inactive) |
| COc1ccc(OCC(=O)Nc2cc(C)c(Cl)cc2OC)c([N+](=O)[O-])c1 | 3% (inactive) |
| CC(C)NC(=O)Nc1cccc2c1O[C@@H](CN(C)S(=O)(=O)c1ccc(F)cc1)[C@@H](C)CN([C@H](C)CO)C2=O | -0.984% (inactive) |
| COc1ccc(NC(=O)CCCC(=O)c2ccccc2)cc1 | 2.03% (inactive) |
| O=C1C=C(c2ccnc3cc(Cl)ccc23)C[C@@H](c2ccc3c(c2)OCO3)C1 | 0.0706% (inactive) |
| O=C(O)Cc1ccc(-c2ccccc2)cc1 | 54.5% (active) |
| CCN(C(=O)CSc1cccc[n+]1[O-])c1ccccc1 | -3% (inactive) |
| CCNC(=S)N(CCN(CC)CC)Cc1cc2cc3c(cc2[nH]c1=O)OCCO3 | -5.92% (inactive) |
| Cc1noc(C)c1NC(=O)Nc1ccc2c(c1)C(=O)N([C@H](C)CO)C[C@H](C)[C@@H](CN(C)S(=O)(=O)c1cn(C)cn1)O2 | 546% [above what the read-out allows, likely interference] (active) |
| O=C(Nc1ccccc1)/C(=C\c1ccco1)NC(=O)c1ccco1 | 4.48% (inactive) |
| CCc1nn(CCCN2CCN(c3cccc(Cl)c3)CC2)c(=O)n1CCOc1ccccc1 | -0.456% (inactive) and 3% (inactive) |
| O=C(CCc1ccccc1)NNC(=O)COc1ccc(Cl)cc1 | 77.8% (active) |
| COc1ccc(C(=O)OCC(=O)NCCCc2ccccc2)cc1OC | -0.725% (inactive) |
| O=C(Nc1ccccn1)C1CCN(S(=O)(=O)c2ccc3c(c2)OCCO3)CC1 | 35.5% (active) |
| COc1ccc(OC)c(C(=O)c2coc3ccc(O)c(CN4CCOCC4)c23)c1 | -2.58% (inactive) |
| COc1ccc(C)cc1NC(=O)CSc1ccc(Cl)cc1 | -4.45% (inactive) |
| O=c1cc(-c2ccccc2)[nH]c2cc(F)ccc12 | -0.193% (inactive) |
| OC1CSc2nc3ccccc3n2C1 (stereo not drawn) | 0.181% (inactive) |
